From PubChem BioAssay (Tox21)
Inconclusive results are not listed. A call without a number means that no potency is given here. Unmarked numbers belong to inactive results. The source made the active and inactive calls. The call rests on the fitted dose curve; in most records, active means well fitted activation curve with a large enough effect in the repeat runs; inconclusive means weak or mixed curves; inactive means flat fitted curve, though single readings scatter.

assay: A CellTox Green Cytotoxicity Assay to monitor cytotoxicity in HEK293 cells - 8 hour (AID 1224884); settings: CellTox Green fluorescence; series mostly up to 76.8 µM; further: nearly all actives have a fitted effect of over 35% in size
Excerpt: National Center for Advancing Translational Sciences [NCATS]
NIH Chemical Genomics Center [NCGC]
U.S. Environmental Protection Agency [EPA]
National Institutes of Environmental Health Sciences [NIEHS]
National Toxicology Program [NTP]
Cell-based models are critical for drug discovery. Determining the natural cytotoxic effects resulting from test compounds is an essential research activity. A CellTox Green Cytotoxicity Assay to monitor cytotoxicity in real time of continues cell culture during 40 hours of the compound treatment was used to screen Tox21 10K library compounds in Hek293 cells. CellTox Green Cytotoxicity Assay is a nonlytic, homogeneous, biofluorescent method to measure cytotoxicity in cell culture after experimental manipulation. The assay system uses a proprietary asymmetric cyanine dye that is excluded from viable cells but preferentially stains the dead cell's DNA. […] Viable cells produce no appreciable increases in fluorescence. Therefore, the fluorescence signal produced by the binding interaction with dead cell DNA is proportional to cytotoxicity.
The mixture of Hek293 cell suspension and reagents were dispensed at 600cells/6 ul/well in 1536-well tissue culture treated black solid bottom plates using a Multidrop dispenser. After the assay plates were incubated at a 37 C/5% CO2 incubator for 5 hours, 23 nL of compounds dissolved in DMSO, positive and negative controls was transferred to the assay plate by a pintool work station. The plates were incubated at 37 C for 40 hours. The fluorescence intensity were measured at 0h, 8h, 16h, 24h, 32h and 40h time points using ViewLux plate reader during compound treatment.
Potency means the concentration at half of the fitted maximal effect.

| SMILES | Potency | cytotoxicity increase |
| --- | --- | --- |
| C=CC(=O)O | inactive |  |
| CNCc1ccc(NC(=O)c2c[nH]c3c2C(=O)CCC3)cc1 | inactive |  |
| Cc1cccc2sc(N)nc12 | inactive |  |
| O=[N+]([O-])c1ccc2ncccc2c1 | inactive |  |
| COc1ccc(C(=O)NCc2ccc(OCCN(C)C)cc2)cc1OC | inactive |  |
| CCN(CC)CCNC(=O)c1cc(Cl)c(N)cc1OC | inactive |  |
| COc1cc(S(=O)(=O)Nc2ccccc2)c(OC)cc1N | inactive |  |
| C=CC(=O)NC(C)C | inactive |  |
| CC(=O)C(C)=O | inactive |  |
| CC1CCc2nccnc21 (stereo not given) | inactive |  |
| Nc1nc(-c2ccc([N+](=O)[O-])cc2)cs1 | inactive |  |
| CC(=O)C(=O)CC(C)C | inactive |  |
| COC1CCC=CO1 (stereo not given) | inactive |  |
| Nc1cccc2c(N)cccc12 | inactive |  |
| CCCCCCCCCCCCCCCCCC(=O)OCC(CC)CCCC (stereo not given) | inactive |  |
| CC(C)CC(O)CC(C)C | inactive |  |
| O=C(Nc1ccc(C(=O)O)c(O)c1)c1ccccc1 | inactive |  |
| SCCc1cnccn1 | inactive |  |
| CCCCCCCC/C=C\CCCCCCCC(=O)OCCO | inactive |  |
| CCCCCCC(CO)CCCC (stereo not given) | inactive |  |

| SMILES | Potency | cytotoxicity increase |
| --- | --- | --- |
| C=C(C)C(=O)OCCC(F)(F)C(F)(F)C(F)(F)C(F)(F)C(F)(F)C(F)(F)F | inactive |  |
| Nc1nc2ccc(OC(F)(F)F)cc2s1 | inactive |  |
| O=c1[nH]c2cc(C(F)(F)F)c(N3CCOCC3)cc2n(CP(=O)(O)O)c1=O | inactive |  |
| CCSC(=O)N(CC)CC | inactive |  |
| CCCCCCOC(=O)CCCCC | inactive |  |
| CC1CCC(C(C)CS)CC1S (stereo not given) | 49 µM (active) |  |
| O=P(O)(O)Oc1ccccc1 | inactive |  |
| O=C(c1ccccc1)c1ccc(O)cc1 | inactive |  |
| CC1=CC[C@@]23C[C@@H]1C(C)(C)[C@@H]2CC[C@H]3C | inactive |  |
| c1ccc2sc(SSc3nc4ccccc4s3)nc2c1 |  | 3.51% [at 15.8 µM] |
| CSSc1ccoc1C | inactive |  |
| CC(C)COC(=O)COc1cc(Cl)c(Cl)cc1Cl | inactive |  |
| CO[C@@H]1[C@@H](OC)[C@H](C)[C@@](O)(CC(=O)O)O[C@H]1[C@H](C)[C@H]1O[C@@]2(CC[C@@](C)([C@H]3CC[C@@](C)([C@@H]4O[C@@H]([C@H]5O[C@](C)(O)[C@H](C)C[C@@H]5C)C[C@@H]4OC4C[C@H](OC)[C@@H](OC)[C@H](C)O4)O3)O2)C[C@H](O)[C@H]1C (stereo not given in full) | inactive |  |
| O=C(O)CO | inactive |  |
| CC1C(C)(C)C2=C(C(=O)CCC2)C1(C)C (stereo not given) | inactive |  |
| CSCC[C@H](NC(=O)[C@H](Cc1c[nH]c2ccccc12)NC(=O)CCNC(=O)OC(C)(C)C)C(=O)N[C@@H](CC(=O)O)C(=O)N[C@@H](Cc1ccccc1)C(N)=O | inactive |  |
| CC(=O)OCCC1CCCCC1 | inactive |  |
| CC[C@@H](CO)NCCN[C@@H](CC)CO | inactive |  |
| O=C(O)c1cc(Cl)cc(Cl)c1O | inactive |  |
| COc1ccc(-n2nc(C(F)F)cc2-c2ccc(S(C)=O)cc2)cc1 (stereo not given) | inactive |  |
